# Experimental data reported in the supplement of paper PMC11732987, “Enantioselective OTUD7B fragment discovery through chemoproteomics screening and high-throughput optimisation” (Communications Chemistry, 2025).
# Values without a mark were called inactive.
# Tests used:
# Test in all cases: log2 ratio of Biotin-Ahx-Ub-VS probe labelling (fragment/DMSO); higher = less target engagement (more negative = stronger competition), active = hit call of the paper (q ≤ 0.05, log2 ratio ≤ -1)
# Conditions in all cases: compound concentration: 200 uM; treatment time: 3 h
# USP19 = biological target: T1, USP19 (UniProt O94966)
# T1 sequence (whole entry): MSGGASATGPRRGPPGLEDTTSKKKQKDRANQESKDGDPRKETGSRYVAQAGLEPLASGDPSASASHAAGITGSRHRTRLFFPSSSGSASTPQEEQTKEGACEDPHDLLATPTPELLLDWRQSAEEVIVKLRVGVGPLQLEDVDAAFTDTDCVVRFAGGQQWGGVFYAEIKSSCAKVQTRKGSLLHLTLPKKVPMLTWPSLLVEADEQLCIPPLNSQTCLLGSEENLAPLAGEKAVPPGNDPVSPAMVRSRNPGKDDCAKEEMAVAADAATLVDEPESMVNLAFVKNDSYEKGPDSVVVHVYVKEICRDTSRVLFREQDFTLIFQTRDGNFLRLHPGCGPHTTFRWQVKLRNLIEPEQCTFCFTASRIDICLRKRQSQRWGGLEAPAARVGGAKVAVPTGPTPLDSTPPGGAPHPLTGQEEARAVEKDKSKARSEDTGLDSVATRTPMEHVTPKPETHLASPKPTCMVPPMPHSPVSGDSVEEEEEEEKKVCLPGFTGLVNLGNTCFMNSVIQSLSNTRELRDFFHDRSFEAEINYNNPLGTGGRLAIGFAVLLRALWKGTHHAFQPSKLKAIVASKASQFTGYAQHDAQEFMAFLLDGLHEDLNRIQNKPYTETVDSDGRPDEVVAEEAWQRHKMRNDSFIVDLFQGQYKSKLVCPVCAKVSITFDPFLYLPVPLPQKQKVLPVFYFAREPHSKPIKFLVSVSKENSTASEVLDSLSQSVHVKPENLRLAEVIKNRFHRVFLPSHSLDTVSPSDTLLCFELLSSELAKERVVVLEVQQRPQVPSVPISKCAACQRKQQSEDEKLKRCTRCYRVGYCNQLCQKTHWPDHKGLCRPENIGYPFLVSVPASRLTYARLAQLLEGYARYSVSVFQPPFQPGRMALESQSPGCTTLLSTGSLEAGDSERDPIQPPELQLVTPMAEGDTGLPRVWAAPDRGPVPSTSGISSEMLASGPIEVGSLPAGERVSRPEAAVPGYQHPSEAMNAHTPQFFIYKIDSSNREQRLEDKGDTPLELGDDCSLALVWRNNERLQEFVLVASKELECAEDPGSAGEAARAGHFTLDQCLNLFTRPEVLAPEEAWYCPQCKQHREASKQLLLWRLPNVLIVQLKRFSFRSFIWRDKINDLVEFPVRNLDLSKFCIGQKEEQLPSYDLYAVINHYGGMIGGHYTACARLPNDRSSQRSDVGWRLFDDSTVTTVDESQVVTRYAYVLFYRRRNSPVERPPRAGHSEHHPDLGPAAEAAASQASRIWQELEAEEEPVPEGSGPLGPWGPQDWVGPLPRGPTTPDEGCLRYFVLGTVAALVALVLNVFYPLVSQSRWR
# Summary of the method: (§1)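 HEK293T lysate (495 µg per sample, in Tris/CHAPS/IGEPAL buffer with protease inhibitors) was exposed in triplicate for 3 h to fragment at 200 µM or to vehicle, then to Biotin-Ahx-Ub-VS at 0.5 µM final for 1 h. Labelled DUBs were enriched on NeutrAvidin, digested with LysC and trypsin, and analysed by diaPASEF LC-MS/MS. Spectronaut label-free quantities were normalised to the global median, and values are average log2 ratios of fragment over vehicle from an unpaired t-test. Only proteins with ≥2 unique peptides were used.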
# USP24 = USP24 (UniProt Q9UPU5)
# USP24, sequence (Q9UPU5 whole entry): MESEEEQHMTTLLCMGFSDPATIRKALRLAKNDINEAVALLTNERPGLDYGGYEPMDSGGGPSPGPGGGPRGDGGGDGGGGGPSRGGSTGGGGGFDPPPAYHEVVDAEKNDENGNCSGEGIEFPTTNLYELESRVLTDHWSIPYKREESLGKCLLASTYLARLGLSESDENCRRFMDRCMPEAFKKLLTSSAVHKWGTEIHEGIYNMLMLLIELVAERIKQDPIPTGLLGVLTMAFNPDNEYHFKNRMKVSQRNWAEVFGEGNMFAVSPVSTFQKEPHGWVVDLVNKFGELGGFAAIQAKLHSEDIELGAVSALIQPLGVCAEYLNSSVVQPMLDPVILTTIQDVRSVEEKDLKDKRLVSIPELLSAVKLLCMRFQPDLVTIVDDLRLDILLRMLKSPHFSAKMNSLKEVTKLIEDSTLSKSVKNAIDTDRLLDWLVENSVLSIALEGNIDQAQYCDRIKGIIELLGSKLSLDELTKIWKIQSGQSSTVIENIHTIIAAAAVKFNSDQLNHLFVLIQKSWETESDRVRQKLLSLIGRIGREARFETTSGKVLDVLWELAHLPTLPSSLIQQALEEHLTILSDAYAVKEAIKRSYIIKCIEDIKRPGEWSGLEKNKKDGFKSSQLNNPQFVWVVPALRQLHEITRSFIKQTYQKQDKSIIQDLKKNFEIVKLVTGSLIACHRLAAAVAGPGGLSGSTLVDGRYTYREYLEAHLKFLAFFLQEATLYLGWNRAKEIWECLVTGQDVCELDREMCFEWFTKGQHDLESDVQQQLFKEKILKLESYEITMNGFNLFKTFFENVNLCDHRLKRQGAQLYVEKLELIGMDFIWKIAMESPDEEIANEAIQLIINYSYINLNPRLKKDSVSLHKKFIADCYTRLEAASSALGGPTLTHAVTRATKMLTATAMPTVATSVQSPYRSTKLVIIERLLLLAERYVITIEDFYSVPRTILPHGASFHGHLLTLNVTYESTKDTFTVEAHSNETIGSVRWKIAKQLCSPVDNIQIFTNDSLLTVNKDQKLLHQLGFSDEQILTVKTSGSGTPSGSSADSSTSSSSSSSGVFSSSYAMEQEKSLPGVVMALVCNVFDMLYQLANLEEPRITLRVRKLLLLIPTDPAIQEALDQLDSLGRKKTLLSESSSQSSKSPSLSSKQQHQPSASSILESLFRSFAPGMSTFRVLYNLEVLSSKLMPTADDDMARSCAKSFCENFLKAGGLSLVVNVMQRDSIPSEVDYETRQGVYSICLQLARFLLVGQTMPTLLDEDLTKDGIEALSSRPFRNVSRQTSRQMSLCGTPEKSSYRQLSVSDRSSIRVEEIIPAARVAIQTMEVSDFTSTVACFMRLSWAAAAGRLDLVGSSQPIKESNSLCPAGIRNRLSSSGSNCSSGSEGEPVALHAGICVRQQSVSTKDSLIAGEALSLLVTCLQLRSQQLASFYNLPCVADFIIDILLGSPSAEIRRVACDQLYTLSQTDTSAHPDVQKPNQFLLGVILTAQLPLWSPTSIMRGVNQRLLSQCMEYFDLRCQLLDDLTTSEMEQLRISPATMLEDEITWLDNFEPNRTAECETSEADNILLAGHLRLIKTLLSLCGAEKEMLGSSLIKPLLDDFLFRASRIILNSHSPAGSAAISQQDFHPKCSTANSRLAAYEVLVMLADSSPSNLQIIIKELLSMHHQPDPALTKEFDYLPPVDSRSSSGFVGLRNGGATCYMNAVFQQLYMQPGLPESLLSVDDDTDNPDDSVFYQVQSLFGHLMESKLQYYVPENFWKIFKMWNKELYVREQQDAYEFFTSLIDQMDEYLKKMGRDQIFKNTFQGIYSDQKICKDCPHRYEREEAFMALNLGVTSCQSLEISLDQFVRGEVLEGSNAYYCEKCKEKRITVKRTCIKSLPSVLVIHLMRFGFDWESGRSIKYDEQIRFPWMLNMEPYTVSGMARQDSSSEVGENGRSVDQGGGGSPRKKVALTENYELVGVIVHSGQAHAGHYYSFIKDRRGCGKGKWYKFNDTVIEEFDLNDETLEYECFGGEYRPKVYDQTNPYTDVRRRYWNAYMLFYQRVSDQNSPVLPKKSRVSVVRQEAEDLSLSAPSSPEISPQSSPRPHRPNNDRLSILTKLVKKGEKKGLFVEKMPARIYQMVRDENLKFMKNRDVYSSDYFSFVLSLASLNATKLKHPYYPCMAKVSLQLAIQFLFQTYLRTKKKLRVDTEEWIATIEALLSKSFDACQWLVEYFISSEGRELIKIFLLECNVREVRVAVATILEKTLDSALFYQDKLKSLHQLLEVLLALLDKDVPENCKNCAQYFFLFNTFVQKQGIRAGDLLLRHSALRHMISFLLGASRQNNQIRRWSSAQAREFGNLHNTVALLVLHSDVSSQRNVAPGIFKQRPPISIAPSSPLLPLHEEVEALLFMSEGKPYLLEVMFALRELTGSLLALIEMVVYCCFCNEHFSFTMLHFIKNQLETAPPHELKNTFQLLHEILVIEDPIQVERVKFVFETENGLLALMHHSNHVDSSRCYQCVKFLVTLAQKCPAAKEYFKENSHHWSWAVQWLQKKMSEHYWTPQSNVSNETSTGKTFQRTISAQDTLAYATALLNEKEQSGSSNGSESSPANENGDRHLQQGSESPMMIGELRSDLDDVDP
# Summary of the method: as §1
# USP25 = biological target: T2, USP25 (UniProt Q9UHP3)
# T2 sequence (whole entry): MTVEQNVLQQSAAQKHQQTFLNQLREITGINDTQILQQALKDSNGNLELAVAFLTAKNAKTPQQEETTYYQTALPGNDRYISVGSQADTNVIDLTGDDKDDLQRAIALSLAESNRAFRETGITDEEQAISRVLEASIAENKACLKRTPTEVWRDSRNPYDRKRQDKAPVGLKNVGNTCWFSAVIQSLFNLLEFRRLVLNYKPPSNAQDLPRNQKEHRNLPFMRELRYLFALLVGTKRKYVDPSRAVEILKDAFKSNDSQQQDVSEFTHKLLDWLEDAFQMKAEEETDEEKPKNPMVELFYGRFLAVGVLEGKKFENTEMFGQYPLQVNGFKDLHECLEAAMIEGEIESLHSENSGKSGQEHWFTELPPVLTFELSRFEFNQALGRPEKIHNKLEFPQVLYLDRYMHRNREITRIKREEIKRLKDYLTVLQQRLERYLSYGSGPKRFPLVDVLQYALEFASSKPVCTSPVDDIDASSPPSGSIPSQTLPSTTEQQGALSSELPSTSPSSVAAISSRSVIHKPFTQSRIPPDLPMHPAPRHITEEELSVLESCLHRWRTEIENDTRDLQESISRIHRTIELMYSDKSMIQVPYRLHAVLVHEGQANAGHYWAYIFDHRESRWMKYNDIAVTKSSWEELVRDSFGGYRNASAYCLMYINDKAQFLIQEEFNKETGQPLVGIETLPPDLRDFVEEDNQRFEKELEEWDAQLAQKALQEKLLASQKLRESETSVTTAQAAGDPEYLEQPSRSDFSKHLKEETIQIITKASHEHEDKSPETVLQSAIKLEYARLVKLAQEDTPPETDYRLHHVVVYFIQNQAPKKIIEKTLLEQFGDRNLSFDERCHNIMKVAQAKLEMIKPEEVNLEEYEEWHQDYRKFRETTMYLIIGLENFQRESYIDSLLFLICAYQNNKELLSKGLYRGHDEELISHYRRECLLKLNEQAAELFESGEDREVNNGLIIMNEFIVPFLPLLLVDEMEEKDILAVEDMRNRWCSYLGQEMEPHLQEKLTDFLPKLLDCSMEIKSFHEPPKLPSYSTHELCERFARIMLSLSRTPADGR
# Summary of the method: as §1
# USP28 = biological target: T3, USP28 (UniProt Q96RU2)
# T3 sequence (whole entry): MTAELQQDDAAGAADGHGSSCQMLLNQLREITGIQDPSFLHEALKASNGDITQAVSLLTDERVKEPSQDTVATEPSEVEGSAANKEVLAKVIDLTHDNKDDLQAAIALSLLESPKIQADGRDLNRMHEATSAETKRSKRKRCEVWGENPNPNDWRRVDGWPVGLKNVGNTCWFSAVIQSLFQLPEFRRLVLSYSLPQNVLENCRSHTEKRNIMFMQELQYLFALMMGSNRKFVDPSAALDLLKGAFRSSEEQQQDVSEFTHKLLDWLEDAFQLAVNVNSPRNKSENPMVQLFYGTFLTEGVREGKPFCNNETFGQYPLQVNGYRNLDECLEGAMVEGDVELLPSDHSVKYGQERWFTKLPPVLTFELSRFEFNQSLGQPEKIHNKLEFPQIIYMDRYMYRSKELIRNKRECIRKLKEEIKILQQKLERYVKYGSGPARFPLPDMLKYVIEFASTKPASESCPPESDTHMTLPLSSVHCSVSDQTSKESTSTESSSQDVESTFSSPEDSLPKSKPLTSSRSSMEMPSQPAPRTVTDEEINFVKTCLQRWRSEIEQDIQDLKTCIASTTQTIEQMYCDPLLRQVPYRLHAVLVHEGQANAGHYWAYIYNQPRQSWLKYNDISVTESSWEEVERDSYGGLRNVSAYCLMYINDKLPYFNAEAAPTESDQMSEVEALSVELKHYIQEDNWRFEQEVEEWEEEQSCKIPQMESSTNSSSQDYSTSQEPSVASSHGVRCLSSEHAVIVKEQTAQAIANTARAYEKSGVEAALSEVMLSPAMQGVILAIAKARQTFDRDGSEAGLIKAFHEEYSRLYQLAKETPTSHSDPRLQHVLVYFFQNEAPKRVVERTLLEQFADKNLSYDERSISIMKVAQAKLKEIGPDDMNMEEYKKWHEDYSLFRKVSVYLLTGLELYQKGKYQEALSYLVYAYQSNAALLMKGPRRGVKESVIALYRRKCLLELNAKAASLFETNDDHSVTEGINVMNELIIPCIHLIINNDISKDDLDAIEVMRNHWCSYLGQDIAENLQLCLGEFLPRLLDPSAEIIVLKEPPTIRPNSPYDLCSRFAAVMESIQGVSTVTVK
# Summary of the method: as §1
compound,measurement,setting,value
CC(=O)Nc1ccc(NC(=O)CCl)cc1,log2 ratio of Biotin-Ahx-Ub-VS probe labelling,USP19,-0.179
same,log2 ratio of Biotin-Ahx-Ub-VS probe labelling,USP24,-0.314
same,log2 ratio of Biotin-Ahx-Ub-VS probe labelling,USP25,-1.33 (active)
same,log2 ratio of Biotin-Ahx-Ub-VS probe labelling,USP28,-0.938
